Laboratory results: PubChem BioAssay AID651597 (National Center for Advancing Translational Sciences (NCATS), 2012)
Screen size: about 1,100 compounds; about 390 (35%) were called active. Not shown: some 30% with an inconclusive outcome. Calls come from the whole dose curve; as a rule, active = well fitted inhibition curve with a large enough effect; inconclusive = small, poorly fitted or top-dose-only effect; inactive = flat fitted curve, though single readings scatter. This is one part of the list.

Each compound was assayed against Luciferin 4-monooxygenase (Photinus pyralis) (UniProt P08659) (assay: qHTS of Nrf2 Activators: Hit Validation in Secondary FLuc Assay). Conditions: firefly luciferase inhibition counter-screen, luminescence; series mostly up to 57.5 µM.
Text: Many diseases have some form of oxidative stress injury and ties to inflammation, causing a host of problems for the patient. The antioxidant response element (ARE) plays an important role in alleviating the harmful effects of oxidative stress. The antioxidant response element (ARE) is a transcriptional regulatory element involved in the activation of genes coding for a number of antioxidant proteins and detoxifying enzymes. These enzymes work in concert to protect tissues from oxidative insults and chemical toxicities in human hepatocytes and immune cells. The protective effects of ARE activation are primarily triggered through Nrf2 (NF-E2-related factor) binding to and activating AREs. It is known that Nrf2 controls the production of over 250 antioxidant and detoxification proteins (Hu et al., 2006), thereby protecting tissues by increasing cellular antioxidant content and suppressing inflammatory signaling pathways. The transcription factor Nrf2 is a central link between oxidative chemicals, such as phenolic antioxidants and electrophilic compounds, and the activation of ARE. Nrf2 levels are constitutively low as a consequence of its interaction with Keap1, which targets its degradation (Zipper and Mulcahy, 2002). Electrophiles react with key cysteine residues in Keap1, releasing Nrf2 and allowing its translocation to the nucleus. Once within the nucleus, Nrf2 complexes with coactivators such as p300, and binds to the AREs to induce gene transcription of cytoprotective enzymes, resulting in the prevention of toxicity. Activation of Nrf2 protects tissues by increasing cellular antioxidant content and suppressing inflammatory signaling pathways. Identifying novel and potent Nrf2 activators by using the AREc32 cell line to detect ARE activation by small molecules will lead to the identification and development of probes to study protective pathways in multiple tissues. These specific probes are essential to study the ARE pathway, and eventually to determine whether this pathway does activate genes that could protect against a host of diseases, including cardiovascular diseases, obesity, diabetes, Alzheimer's, and Parkinson's disease.
This project's aim is to identify novel and potent Nrf2 activators by using the AREc32 cell line to detect ARE activation by small molecules, which will lead to the identification and development of probes to study the ARE pathway. In this counter assay, we aim to identify false positive as identified from this primary assay using an FLuc assay with an inhibiting read-out.
NIH Chemical Genomics Center [NCGC]
NIH Molecular Libraries Probe Centers Network [MLPCN]
Assay Submitter (PI): Curtis Klaassen, University of Kansas Medical Center
Assess whether an activator in the primary assay potentially causes such activation by inhibitor-induced stabilization of the firefly luciferase reporter enzyme by determining whether it inhibits firefly luciferase in the presence of Km concentrations of its substrates (ATP and D-luciferin).
Note: nearly all actives have a fitted effect of over 65% in size.
Potency is the fitted concentration of half-maximal effect.

Row | SMILES | Potency
1 | Clc1cccc(/C=N\Nc2nccs2)c1 | 4780 nM (active)
2 | Cn1c(O)c(N=Nc2ccc(S(=O)(=O)N3CCOCC3)cc2)c(=O)n(C)c1=O | inactive
3 | CCOc1ccc(-n2c(O)c(N=Nc3ccc([N+](=O)[O-])cc3)c(=O)[nH]c2=O)cc1 | inactive
4 | Fc1cccc(F)c1-c1nc(-c2ccc(Cl)cc2)no1 | 2130 nM (active)
5 | Clc1ccccc1Nc1ncnc(-n2cccc2)n1 | 2130 nM (active)
6 | O=C(Nc1ccc(Cl)c(Cl)c1)c1ccco1 | 9530 nM (active)
7 | Cc1cccc(C(=O)Nc2nnc(SCC(=O)NCc3ccco3)s2)c1 | 2390 nM (active)
8 | CC(=CCOc1ccc2ccc(=O)oc2c1)C1=CC(=O)C(C)(C)O1 | inactive
9 | O=C1c2ccccc2-c2cc3ccccc3cc21 | 4780 nM (active)
10 | O=C(O)c1ccc([N+](=O)[O-])c([N+](=O)[O-])c1 | inactive
11 | NC(=O)c1c(NC(=O)c2ccccc2F)sc2c1CCC2 | 1350 nM (active)
